The results in this text go back to PubChem BioAssay (Tox21).

Results filed as inconclusive are left out. A number with no mark means an inactive call. Activity calls are given as the source filed them. Unless noted, calls come from the whole dose curve; as a rule, active = well fitted curve in the direction sought with a large enough effect in the repeat runs; inconclusive = weak or mixed curves; inactive = no such curve, though single readings can be large; an effect the other way counts as inactive or inconclusive.

Test [1] is described as follows: qHTS assay to identify small molecule agonists of the RXR signaling pathway - cell viability counter screen (AID 1159529). Note: series mostly up to about 77 µM; nearly all actives have a fitted effect of over 50% in size. In short, it runs like this: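 Compounds dissolved in DMSO were pinned onto HEK 293T cells carrying a beta-lactamase reporter under RXR-alpha control and incubated 16 hr. Cytotoxicity was then quantified by CellTiter-Glo luminescence.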
On the technique in general: In qHTS, concentration-response curves come from the screen itself.

A short description of test [2]: qHTS assay to identify small molecule antagonists of the retinoid acid receptor (RAR) signaling pathway - cell viability counter screen (AID 1159551). Note: nearly all actives have a fitted effect of over 35% in size. In outline: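 In this counter screen, the RARE-luciferase line C3RL4 was exposed for 6 h at 37 C and 5% CO2 to compounds with retinol at 1 uM final. Cellular ATP, read by luminescence, served as the viability measure.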

Test [3] is described as follows: qHTS assay to identify small molecule antagonists of the retinoic acid receptor (RAR) signaling pathway (AID 1159552; note: nearly all actives have a fitted effect of over 50% in size; note: potency is the fitted concentration of half-maximal effect). In short, it runs like this: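 Test chemicals and DMSO controls were pin-transferred onto C3RL4 cells a day after seeding; retinol (1 uM final) followed at once. Luminescent reporter output was quantified after 6 hr of co-incubation and 30 min with detection reagent.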

In test [4] the target is Retinoic acid receptor RXR-alpha (Homo sapiens) (UniProt P19793). In words: qHTS assay to identify small molecule agonists of the RXR signaling pathway (AID 1159527; calls by dose curve; note: nearly all actives have a fitted effect of over 35% in size). In outline: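 Using 9-cis retinoic acid as the reference agonist, chemicals were tested in HEK 293T cells […] for 16 hr; substrate loading lasted 2 hr at room temperature.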
Chain of Retinoic acid receptor RXR-alpha (Homo sapiens) (P19793 whole entry, looked up): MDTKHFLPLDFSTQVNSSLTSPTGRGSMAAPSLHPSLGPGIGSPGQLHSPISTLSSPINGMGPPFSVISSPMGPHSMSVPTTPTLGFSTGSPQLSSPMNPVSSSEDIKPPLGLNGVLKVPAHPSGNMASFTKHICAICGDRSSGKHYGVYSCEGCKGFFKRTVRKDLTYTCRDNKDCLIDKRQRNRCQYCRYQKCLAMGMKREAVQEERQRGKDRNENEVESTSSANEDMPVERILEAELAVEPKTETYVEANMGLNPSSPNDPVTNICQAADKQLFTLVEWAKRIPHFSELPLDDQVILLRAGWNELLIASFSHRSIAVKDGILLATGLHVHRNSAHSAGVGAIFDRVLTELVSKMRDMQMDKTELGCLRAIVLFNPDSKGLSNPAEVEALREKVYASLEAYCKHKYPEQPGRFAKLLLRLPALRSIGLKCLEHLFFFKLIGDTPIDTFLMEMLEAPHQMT

A short description of test [5]: qHTS assay to identify small molecule agonists of the retinoic acid receptor (RAR) signaling pathway (AID 1159553). Note: potency is the fitted concentration of half-maximal effect. In outline: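 In this cell-based screen, 1,000 C3RL4 cells per well were cultured overnight, dosed with test chemicals in DMSO for 6 hr, and assessed for RARE luciferase luminescence.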
The nature of test [6]: qHTS assay to identify small molecule antagonists of the estrogen related receptor (ERR) signaling pathway - cell viability counter screen (AID 1224818). Note: series mostly up to about 46 µM. In outline:
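Viability of ERR cells, CellTiter-Fluor fluorescence; 17.5 h compound exposure at 37 C, DMSO vehicle; 30 min reagent incubation at 37 C/5% CO2.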

A short description of test [7]: qHTS assay to identify small molecule antagonists of the estrogen related receptor (ERR) signaling pathway (AID 1224819; note: series mostly up to about 46 µM; nearly all actives have a fitted effect of over 50% in size). In outline:
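Seed ERR cells 2,000/well; rest 6 h at 37 C/5% CO2; pin compounds in DMSO; incubate 18 h at 37 C; add One-Glo; wait 30 min at room temperature; measure luminescence.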

A short description of test [8]: qHTS assay to identify small molecule agonists of the estrogen related receptor (ERR) signaling pathway (AID 1224820). In short, it runs like this: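 After 6 h plating (2,000 cells/well) and 18 h compound treatment at 37 C, ERR cells were lysed with One-Glo and luminescence read after 30 min at room temperature.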
Test [9] concerns estrogen-related receptor alpha (ERRalpha) with PGC-1alpha coactivator, human. In words: qHTS assay to identify small molecule antagonists of the estrogen related receptor signaling pathway with the pleiotropic PPARgamma coactivator (PGC) (AID 1224821; calls by dose curve;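 note: series mostly up to about 46 µM; lower luminescence signal means antagonism of PGC/ERR signalling; nearly all actives have a fitted effect of over 50% in size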). In outline: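 Luminescence from One-Glo luciferase reagent (30 min, room temperature) measured after 18 h compound treatment at 37 °C. Cells carry the PGC/ERR reporter and were seeded 6 h prior to dosing.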

Test [10] can be described thus: qHTS assay to identify small molecule agonists of the estrogen related receptor signaling pathway with the pleiotropic PPARgamma coactivator (PGC) (AID 1224823). In outline:
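Luminescence from One-Glo reagent (30 min, room temperature) was read after 18 h compound treatment at 37 C of PGC/ERR cells plated 6 h beforehand; compounds delivered in DMSO by pin tool.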
% is set by controls: 0 for no effect and ±100 for the full control effect.

Consider `O=C(O)c1ccccc1Nc1cc(Cl)ccc1C(=O)O`, for which the activity change, negative = cytotoxicity in [1] is -23.8% [at 15.8 µM]; in test [2], -3.95% [at 19 µM]. Besides, the activity, negative = inhibition in [3] was -145% [at 19 µM].
In the case of `CC1=C(O)C(=O)OC1C` (stereo unspecified), the Potency entry in test [4], in test [1], in test [3] and in test [5] was “inactive” throughout.
In the case of `C=CC(C)(O)CC/C=C(\C)CCC=C(C)C` (stereo unspecified), the Potency entry in test [1] was “inactive”. For the same compound, in [2], the call was inactive.
As for `CC(C)Nc1nc(N)nc(Cl)n1`, the Potency entry in test [4], in test [1], in [3] and in test [5] was “inactive” throughout.
As for `Cc1cc2c(s1)Nc1ccccc1N=C2N1CCN(C)CC1`, the Potency result in test [4], in test [3] and in test [5] was “inactive” each time. For the same compound, in test [2], the result was inactive.
In the case of `CCCCCCCCCC/C=C/C#N`, the Potency entry in test [4], in test [1], in test [3] and in [5] was “inactive” in each case.
As to `CCOC(=O)c1cc(=O)c2c(OCC(COc3cccc4oc(C(=O)OCC)cc(=O)c34)OC(=O)[C@@H](N)CCCCN)cccc2o1`, the Potency entry in test [4], in test [1], in test [3] and in test [5] was “inactive” throughout.
`ClC(Cl)Cl`: the Potency result in test [1] and in test [3] was “inactive” in each case. The result in test [2] was inactive.
For the compound `Cc1cc2nc(N)sc2cc1C`, the Potency result in test [4] and in [3] was “inactive” throughout. The outcome in test [2] was inactive. Also, in [5], the Potency is 1.38 µM (active).
On to `CCN(CC)CCOc1ccc(Cc2ccccc2)cc1`, for which the Potency result in test [1] is “inactive”. In addition, the call in [2] was inactive.
Regarding `CCCCNc1ccc(C(=O)OCCN(CC)CC)cc1`, the Potency result in [4] is “inactive”. Besides, in test [2], the outcome was inactive.
For the compound `CC(C)O`, in [1], the Potency result was “inactive”. Besides, in test [2], the compound was classed as inactive.
As to `CC[C@H]1CC[C@H](NCc2cc3c(cc2OC)[C@H]2C[C@H]2C(=O)N3C)[C@H](c2ccccc2)N1`, the Potency result in [1] is “inactive”. Besides, in test [2], the compound was classed as inactive. Moreover, the Potency in test [3] is 13.7 µM (active).
As for `CN1CCC[C@@H]1Cc1c[nH]c2ccc(CCS(=O)(=O)c3ccccc3)cc12`, the Potency result in test [4] is “inactive”. In addition, the compound was classed as inactive in test [2], in test [6], in test [7] and in test [8].
`OCC(CBr)(CBr)CBr`: the Potency result in [4], in test [1] and in [5] was “inactive” in each case.
For `O=C(O)[C@@H](O)[C@H](O)[C@H](O)[C@@H](O)C(=O)O`, in test [4], the Potency result is “inactive”. Besides, the compound was classed as inactive in [2].
For `CC(=O)N(CC(O)CN(C(C)=O)c1c(I)c(C(=O)NCC(O)CO)c(I)c(C(=O)NCC(O)CO)c1I)c1c(I)c(C(=O)NCC(O)CO)c(I)c(C(=O)NCC(O)CO)c1I` (stereo unspecified), the Potency result in [4], in [1], in test [3] and in [5] was “inactive” in each case.
For the compound `CCC1(C)NC(=O)NC1=O` (stereo unspecified), the Potency entry in test [4], in test [1], in [3] and in test [5] was “inactive” each time.
For `COc1ccccc1N1CCN(CCCNc2cc(=O)n(C)c(=O)n2C)CC1`, the Potency entry in test [4], in test [1], in [3] and in [5] was “inactive” throughout. Also, the outcome in test [6], in [7], in [8], in test [9] and in test [10] was inactive.
With `COc1cc(N)c(Cl)cc1C(=O)NC1CCN(Cc2ccccc2)CC1`, the Potency result in test [4], in [1], in test [3] and in test [5] was “inactive” throughout.
For the compound `CCCC1CCC(=O)O1` (stereo unspecified), the Potency result in [1] is “inactive”. Further, the outcome in [2] was inactive.
On to `NS(=O)(=O)c1cc(-c2nn[nH]n2)c(NCc2cccs2)cc1Cl`, for which the Potency entry in test [4], in test [1] and in test [5] was “inactive” throughout.
As for `NC(=O)Cc1cccc(C(=O)c2ccccc2)c1N`, the Potency entry in test [4], in test [1], in test [3] and in test [5] was “inactive” each time.
For `Clc1cccc(-c2cc(Cl)cc(Cl)c2)c1`, the Potency entry in test [4], in test [3] and in test [5] was “inactive” each time. The compound was called inactive in test [2].
For `COc1ccc(Nc2ccc(OC)cc2)cc1`, the Potency result in [4], in [1] and in test [3] was “inactive” in each case. In test [5], the Potency is 4.94 µM (active).
`CC(C)=CCCC(C)CCOC=O` (stereo unspecified): the Potency entry in [1] and in test [3] was “inactive” throughout. The result in test [2] was inactive.
As to `CC(C)=CCC[C@](C)(O)[C@@H]1CC=C(C)CC1`, the Potency result in test [4], in test [3] and in test [5] was “inactive” in each case.
Turning to `CCCN(CCC)C(=O)C(CCC(=O)O)NC(=O)c1ccccc1` (stereo unspecified), the Potency entry in test [4], in test [1], in test [3] and in test [5] was “inactive” in each case. Also, the compound was called inactive in test [6], in test [7], in test [8], in test [9] and in test [10].
For `Cc1ccc([N+](=O)[O-])c(N)c1`, in test [1], the Potency result is “inactive”. Besides, in test [2], the call was inactive.
As for `O=Cc1ccc(O)c(O)c1O`, the Potency result in [1] and in test [3] was “inactive” throughout. The compound was called inactive in test [2].
On to `CC1(C)S[C@@H]2[C@H](NC(=O)C(C(=O)O)c3ccccc3)C(=O)N2[C@H]1C(=O)O` (stereo partly specified), for which the Potency result in test [4], in [1], in [3] and in [5] was “inactive” each time.
For the compound `CCCCNC(=S)NCCCC`, the Potency entry in test [1] and in test [3] was “inactive” throughout. Also, in test [2], the result was inactive.
With `Cc1c(-c2ccccc2)oc2c(C(=O)OCCN3CCCCC3)cccc2c1=O`, in test [1], the Potency result was “inactive”.
As for `O=C(CC(=O)C(F)(F)F)c1ccccc1`, the Potency result in test [1] and in test [3] was “inactive” each time. Moreover, the compound was classed as inactive in [2]. Besides, the Potency in test [5] was 22 µM (active).
On to `CCC(=O)O[C@]1(C(=O)SCF)[C@H](C)C[C@H]2[C@@H]3C[C@H](F)C4=CC(=O)C=C[C@]4(C)[C@@]3(F)[C@@H](O)C[C@@]21C`, for which the Potency entry in [1] and in test [5] was “inactive” throughout.
As for `CCCCCCCCCCCCCCCCOP(=O)([O-])OCC[N+](C)(C)C`, the result in test [2] was inactive. Also, the Potency result in test [3] and in [5] was “inactive” each time.
